Values joined by “and” are separate entries in the source; they are usually repeats but may differ in a detail not shown here. Identical values can stand only once. The panel holds about 83,000 compounds, 20% with a hit somewhere; the sample as a whole holds those more often.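 Treatment: one concentration, 48 hours, 96-well format. Scoring: percent growth, with anything below 10 considered active.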 Active and inactive are the calls of the source.
Columns and labels:
Test in all cases: NCI-60 one-dose screen, 48 h (100 = growth as untreated, 0 = no growth, -100 = all killed)
Conditions in all cases: 10 µM unless noted
[1] = system: HCT-15 colon
[2] = system: HT29 colon
[3] = system: SNB-75 CNS
[4] = system: SNB-19 CNS
[5] = system: PC-3 prostate
[6] = system: SK-MEL-5 melanoma
[7] = system: UACC-62 melanoma
[8] = system: LOX IMVI melanoma
[9] = system: SK-MEL-28 melanoma
[10] = system: SK-MEL-2 melanoma
[11] = system: EKVX NSCLC
[12] = system: SN12C renal
[13] = system: UO-31 renal
[14] = system: TK-10 renal
[15] = system: ACHN renal
[16] = system: CAKI-1 renal
[17] = system: CCRF-CEM leukemia
[18] = system: MOLT-4 leukemia
[19] = system: U251 CNS
[20] = system: A498 renal

Measured: growth

COc1cc(/C=N/Nc2nc3c([nH]2)c(=O)n(C)c(=O)n3C)ccc1O
inactive: [1] 105% | [2] 97.7% and 110% | [3] 86.9% and 88% | [4] 112% and 108% | [5] 99% and 98% | [6] 97.9% and 104% | [7] 91.9% and 97.9% | [8] 98.2% and 116% | [9] 108% and 107% | [10] 98.2% and 108% | [11] 103% and 119% | [12] 97.4% and 98.2% | [13] 86.7% and 86.2% | [14] 95.7% and 93.1% | [15] 109% | [16] 99.3% and 118% | [17] 89.2% and 104% | [18] 87.9% and 97.5%

O=C1CCN(Cc2ccccc2)C(=S)N1
inactive: [1] 99.2% and 98.3% | [2] 121% and 98% | [4] 105% and 101% | [19] 102% and 98.7% | [5] 92.3% | [6] 105% and 108% | [7] 102% and 98.9% | [8] 105% and 99.7% | [9] 126% and 107% | [10] 107% and 103% | [11] 111% and 118% | [12] 104% and 95.6% | [13] 87.5% and 83.7% | [14] 106% and 89.6% | [15] 104% and 97.3% | [16] 101% and 96.1% | [20] 94.6% | [17] 86.3% and 98.4% | [18] 78.2% and 98.5%

CCCCOc1cc(C(=O)NCCN(CC)CC)c2ccccc2n1
inactive: [1] 96.5% and 100% | [2] 57.7% and 92.4% | [4] 90.1% and 91.9% | [19] 83.4% and 92.2% | [5] 73.9% and 96% | [6] 86.4% and 94.5% | [7] 95.6% and 90.1% | [8] 88.4% and 110% | [9] 102% and 104% | [10] 120% and 99.6% | [11] 74.9% | [12] 86.7% and 93.5% | [13] 59.1% and 78% | [14] 100% | [15] 90.1% and 99.7% | [16] 73.6% and 92.8% | [20] 81.1% and 95.4% | [17] 89.4% | [18] 98% and 101%

COc1cc(NS(C)(=O)=O)ccc1Nc1c2ccccc2nc2c(C)cccc12
active: [1] 7.59% and 0.251% | [2] -36.8% and 0.935% | [3] -7.95% and -6.77% | [6] -29.9% and 2.9% | [8] -49.9% and -3.55% | [12] -8.74% and 6.11% | [13] -22.1% and -17.6% | [14] -39.5% and -35.3% | [15] -60.1% and -56.2% | [16] -35.7% and -10.5% | [20] -44% and -27.8% | [17] -11% | [18] -12.1% and -13.6%
1.52% (active) and 23.3% (inactive): [7]
inactive: [4] 19.8% and 25.2% | [5] 17.8% and 28.4% | [10] 20.4% and 44.2%

CN(C)CCCNC1=C(Cl)C(=O)c2ccccc2C1=O
53.1% (inactive) and -9.85% (active): [4]
30.2% (inactive) and -44.6% (active): [11]
inactive: [3] 64.1% and 47.8% | [5] 56.8% and 53.6% | [9] 83.2% and 83.7% | [13] 73.8% and 47.6% | [14] 120% and 116% | [15] 92.7% and 92.5% | [16] 91.3% and 104% | [20] 103% and 85.4% | [18] 57% and 79.3%
28.6% (inactive) and -13.8% (active): [7]
67.1% (inactive) and -98.3% (active): [12]
87.6% (inactive) and -34.4% (active): [10]
active: [1] -62.2% and -49.3% | [2] -26% and -31.7% | [6] -94.2% and -100% | [8] -43.5%
